Records with an inconclusive call do not appear. A structure can be active in one record and inactive in another. The source made the active and inactive calls. Rule for the calls, unless noted: active = hit-call score of the fitted dose curve at least 0.9, where 1 is the maximum; inactive = score below 0.9.
Assays:
[1] = target: Hepatocyte nuclear factor 4-alpha (Homo sapiens) (UniProt P41235); assay: ATG_HNF4a_TRANS: Attagene TRANS-FACTORIAL HepG2 Assay for human Hepatocyte Nuclear Factor 4 alpha (HNF4a) (AID 2282982; active = hit-call score of the fitted dose curve at least 0.9, where 1 is the maximum); details: HepG2 HNF4a transactivation reporter, mRNA readout
Chain of Hepatocyte nuclear factor 4-alpha (Homo sapiens) (P41235 whole entry, looked up, the tested form may be a part): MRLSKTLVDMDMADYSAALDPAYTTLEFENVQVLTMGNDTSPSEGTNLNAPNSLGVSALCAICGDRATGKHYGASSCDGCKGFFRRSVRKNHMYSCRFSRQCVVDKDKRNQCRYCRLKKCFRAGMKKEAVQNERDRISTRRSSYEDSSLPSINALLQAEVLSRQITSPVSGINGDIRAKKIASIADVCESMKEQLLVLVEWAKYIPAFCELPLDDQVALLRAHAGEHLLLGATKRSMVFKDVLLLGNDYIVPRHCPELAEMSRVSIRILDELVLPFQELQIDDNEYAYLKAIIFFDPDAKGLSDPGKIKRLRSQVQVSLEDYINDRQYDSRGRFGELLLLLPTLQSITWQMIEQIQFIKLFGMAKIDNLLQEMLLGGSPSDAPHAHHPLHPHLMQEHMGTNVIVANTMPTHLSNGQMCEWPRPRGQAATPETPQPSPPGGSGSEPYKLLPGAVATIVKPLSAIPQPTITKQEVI
Method in brief: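 Endpoint reflects transcriptional activation of a GAL4-UAS reporter by an HNF4a-GAL4 chimera in transfected HepG2 cells, 24 h post-dosing. Fluorescence from RT-PCR products separated by capillary electrophoresis; DMSO baseline.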

[2] = ATG_M_06_TRANS: Attagene TRANS-FACTORIAL HepG2 Assay for M06 Transcription Factor (Internal Marker) (AID 2282983; active = hit-call score of the fitted dose curve at least 0.9, where 1 is the maximum); details: HepG2 Attagene TRANS M06 internal marker reporter
Method in brief: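 Read-out: fluorescent reporter cDNA fragments resolved by capillary electrophoresis after RT-PCR and HpaI cut. Source cells were HepG2 carrying transfected multi-reporter GAL4 constructs, dosed 24 h. Increase over DMSO control analysed.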

[3] = ATG_M_32_TRANS: Attagene TRANS-FACTORIAL HepG2 Assay for M32 Transcription Factor (Internal Marker) (AID 2282984; active = hit-call score of the fitted dose curve at least 0.9, where 1 is the maximum); details: HepG2 Attagene TRANS M32 internal marker reporter
Method in brief: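 Internal-marker readout from a multiplexed transcription reporter panel. HepG2 cells were transfected with GAL4-UAS reporter units, treated 24 hours, and reporter transcript levels determined by fluorescence after RT-PCR and capillary separation.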

[4] = target: Nuclear respiratory factor 1 (Homo sapiens) (UniProt Q16656); assay: ATG_NRF1_CIS: Attagene CIS-FACTORIAL HepG2 Assay for human Nuclear Respiratory Factor 1 (NRF1) Orphan Gene (AID 2282987); details: HepG2 NRF1 cis-element reporter, Attagene multiplex; actives raise or lower the signal
Chain of Nuclear respiratory factor 1 (Homo sapiens) (Q16656 whole entry, looked up): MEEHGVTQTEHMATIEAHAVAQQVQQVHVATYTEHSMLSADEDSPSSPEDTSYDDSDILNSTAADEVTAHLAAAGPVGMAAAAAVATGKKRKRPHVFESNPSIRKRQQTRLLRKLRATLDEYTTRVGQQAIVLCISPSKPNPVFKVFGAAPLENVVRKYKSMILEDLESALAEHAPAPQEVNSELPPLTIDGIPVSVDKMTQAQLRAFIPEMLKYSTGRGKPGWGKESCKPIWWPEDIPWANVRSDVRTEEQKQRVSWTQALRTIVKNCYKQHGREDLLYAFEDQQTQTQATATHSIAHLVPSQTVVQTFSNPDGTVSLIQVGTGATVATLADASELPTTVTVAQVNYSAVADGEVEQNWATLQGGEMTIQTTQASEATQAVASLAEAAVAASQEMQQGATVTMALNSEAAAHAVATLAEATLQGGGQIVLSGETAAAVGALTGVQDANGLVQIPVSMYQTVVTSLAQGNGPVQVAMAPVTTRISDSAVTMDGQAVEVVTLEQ
Method in brief: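 Multiplexed cis-reporter assay, HepG2 cells, 24 h treatment. Total RNA → oligo(dT) RT → PCR with reporter-specific primers → 6-FAM primer extension → HpaI cut → CE. Bidirectional fit vs DMSO.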

[5] = ATG_NFI_CIS: Attagene CIS-FACTORIAL HepG2 Assay for human Nuclear Factor I (NFI) (AID 2282989); details: HepG2 cis-regulatory reporter, NFI response element transcription; actives raise or lower the signal
Method in brief: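 Multiplexed cis-reporter system in human HepG2 cells reports native TF activity as reporter mRNA induction 24 h post-dose. Fragments labelled with 6-FAM, HpaI-digested and resolved by capillary electrophoresis; activity fitted both directions versus DMSO.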

[6] = ATG_NRF2_ARE_CIS: Attagene CIS-FACTORIAL HepG2 Assay for human Nuclear Factor Erythroid 2 Related Factor 2 (NFR2) response to Antioxidant Response Elements (ARE) (AID 2282992); details: HepG2 Attagene ARE/NRF2 reporter, transcription factor activity; actives raise or lower the signal
Method in brief: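 Endogenous transcription factor activity read out as reporter transcript levels (RT-PCR plus capillary electrophoresis, fluorescence) in transiently transfected HepG2 cells. Measured at 24 h after dosing; gain or loss of signal fitted versus DMSO.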

[7] = ATG_Oct_MLP_CIS: Attagene CIS-FACTORIAL HepG2 Assay for human Octamer-Binding Transcription Factor (Oct) (AID 2282993); details: HepG2 Attagene cis-factorial Oct reporter, mRNA; actives raise or lower the signal
Method in brief: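 After 24 h compound exposure, transfected HepG2 cells were lysed for total RNA; reporter-specific cDNA was PCR-amplified, fluorescently labelled and sized by capillary electrophoresis. Bidirectional curve fitting used DMSO as baseline.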

[8] = target: Cellular tumor antigen p53 (Homo sapiens) (UniProt P04637); assay: ATG_p53_CIS: Attagene CIS-FACTORIAL HepG2 Assay for human p53 Transcription Factor (AID 2282994); details: HepG2 p53 cis-element reporter, Attagene mRNA; actives raise or lower the signal
Chain of Cellular tumor antigen p53 (Homo sapiens) (P04637 whole entry, looked up): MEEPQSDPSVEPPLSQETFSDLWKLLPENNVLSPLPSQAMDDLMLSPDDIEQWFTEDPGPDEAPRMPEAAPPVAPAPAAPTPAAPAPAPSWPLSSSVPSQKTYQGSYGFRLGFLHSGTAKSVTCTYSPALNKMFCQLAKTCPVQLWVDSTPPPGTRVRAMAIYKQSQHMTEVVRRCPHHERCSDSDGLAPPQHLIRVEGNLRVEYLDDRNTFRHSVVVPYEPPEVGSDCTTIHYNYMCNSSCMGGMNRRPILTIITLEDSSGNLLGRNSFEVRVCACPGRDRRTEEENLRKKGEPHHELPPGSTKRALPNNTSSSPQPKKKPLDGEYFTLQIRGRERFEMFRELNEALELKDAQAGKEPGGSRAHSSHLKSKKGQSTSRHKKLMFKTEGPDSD
Method in brief: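 Endogenous p53 activity read in transiently transfected HepG2 from a cis-element-driven reporter transcript after 24 h exposure. RNA reverse-transcribed, PCR-amplified, fluorescently labelled and sized by capillary electrophoresis; gain or loss fitted against DMSO baseline.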

[9] = BSK_3C_TissueFactor: BioMAP Diversity Plus: 3C Assay for Tissue Factor Biomarker Activity (AID 2282997); details: BioMAP 3C HUVEC, tissue factor biomarker readout; actives raise or lower the signal
Method in brief: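 HUVEC, 3C system, 24 h post-dose; Tissue Factor by ELISA; bidirectional fit vs DMSO baseline.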

[10] = BSK_3C_uPAR: BioMAP Diversity Plus: 3C Assay for Urokinase-type plasminogen activator receptor (uPAR) Biomarker Activity (AID 2282998); details: BioMAP 3C HUVEC, uPAR biomarker ELISA; actives raise or lower the signal
Method in brief: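 Values derive from bidirectional curve fitting relative to DMSO, which served as baseline of activity. uPAR was measured by ELISA in human umbilical vein endothelial primary cultures 24 h after compound addition.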

[11] = BSK_3C_VCAM1: BioMAP Diversity Plus: 3C Assay for Vascular cell adhesion molecule 1 (VCAM1) Biomarker Activity (AID 2282999); details: BioMAP 3C HUVEC, VCAM1 ELISA, cytokine-stimulated; actives raise or lower the signal
Method in brief: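 HUVEC primary cells, 24 h compound exposure; VCAM-1 by ELISA; gain/loss of signal fitted bidirectionally vs DMSO baseline.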

[12] = BSK_4H_Eotaxin3: BioMAP Diversity Plus: 4H Assay for Eotaxin 3 Biomarker Activity (AID 2283000); details: primary human endothelial cells (HUVEC); actives raise or lower the signal;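 note: CCL26 protein level quantified by ELISA in parallel with SRB cytotoxicity check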
Method in brief: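 Readout is Eotaxin-3 (CCL26) level by ELISA in primary human umbilical vein endothelial cells harvested 24 h after chemical exposure; activity fitted in both directions against DMSO control.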

[13] = target: Oxysterols receptor LXR-alpha (Homo sapiens) (UniProt Q13133); assay: ATG_LXRa_TRANS: Attagene TRANS-FACTORIAL HepG2 Assay for human Liver X Receptor alpha (LXRa) (AID 2282980; active = hit-call score of the fitted dose curve at least 0.9, where 1 is the maximum); details: HepG2 Attagene TRANS reporter, LXRa transactivation
Chain of Oxysterols receptor LXR-alpha (Homo sapiens) (Q13133 whole entry, looked up, the tested form may be a part): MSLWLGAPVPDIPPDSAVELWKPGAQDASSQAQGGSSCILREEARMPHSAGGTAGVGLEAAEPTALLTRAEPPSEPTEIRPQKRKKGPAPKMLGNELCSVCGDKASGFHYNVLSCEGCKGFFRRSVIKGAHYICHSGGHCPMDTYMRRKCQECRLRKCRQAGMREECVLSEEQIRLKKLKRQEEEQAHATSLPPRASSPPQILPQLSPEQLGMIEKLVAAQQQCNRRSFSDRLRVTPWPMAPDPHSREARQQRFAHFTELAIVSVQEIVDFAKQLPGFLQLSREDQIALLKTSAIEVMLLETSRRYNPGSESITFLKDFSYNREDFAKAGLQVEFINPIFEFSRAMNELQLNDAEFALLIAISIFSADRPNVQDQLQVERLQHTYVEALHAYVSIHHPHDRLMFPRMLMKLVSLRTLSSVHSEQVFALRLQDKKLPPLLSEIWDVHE
Method in brief: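 Read-out: reporter transcript levels by RT-PCR plus capillary electrophoresis, fluorescence intensity. Transiently transfected HepG2, exogenous NR-GAL4 chimera, GAL4-UAS reporters; 24 h compound exposure. Activity = increase over DMSO negative control.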

[14] = target: Oxysterols receptor LXR-beta (Homo sapiens) (UniProt P55055); assay: ATG_LXRb_TRANS: Attagene TRANS-FACTORIAL HepG2 Assay for human Liver X Receptor beta (LXRb) (AID 2282981; active = hit-call score of the fitted dose curve at least 0.9, where 1 is the maximum); details: HepG2 Attagene TRANS GAL4-LXRb reporter, mRNA
Chain of Oxysterols receptor LXR-beta (Homo sapiens) (P55055 whole entry, looked up, the tested form may be a part): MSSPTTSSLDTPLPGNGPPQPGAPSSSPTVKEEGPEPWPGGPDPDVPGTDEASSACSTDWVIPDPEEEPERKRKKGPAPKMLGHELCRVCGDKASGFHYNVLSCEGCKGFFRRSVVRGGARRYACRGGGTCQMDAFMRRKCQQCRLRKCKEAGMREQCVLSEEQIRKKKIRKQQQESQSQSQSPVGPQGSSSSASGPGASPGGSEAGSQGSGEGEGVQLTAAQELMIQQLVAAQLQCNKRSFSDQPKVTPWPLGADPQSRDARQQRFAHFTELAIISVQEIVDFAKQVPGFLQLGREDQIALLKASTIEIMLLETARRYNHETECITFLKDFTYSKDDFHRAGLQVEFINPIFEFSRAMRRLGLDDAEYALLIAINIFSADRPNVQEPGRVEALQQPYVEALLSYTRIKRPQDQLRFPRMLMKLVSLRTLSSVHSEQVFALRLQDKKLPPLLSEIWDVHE
Method in brief: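 Multiplexed reporter assay, HepG2, 24 h dosing. Fluorescence of labelled RT-PCR products after capillary electrophoresis gives transcript level; positive fitting direction relative to DMSO.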

[15] = target: Nuclear receptor subfamily 4 group A member 2 (Homo sapiens) (UniProt P43354); assay: ATG_NURR1_TRANS: Attagene TRANS-FACTORIAL HepG2 Assay for human Nuclear Receptor Related Protein 1 (NURR1) (AID 2282985; active = hit-call score of the fitted dose curve at least 0.9, where 1 is the maximum); details: HepG2 Attagene TRANS reporter, mRNA readout
Chain of Nuclear receptor subfamily 4 group A member 2 (Homo sapiens) (P43354 whole entry, looked up): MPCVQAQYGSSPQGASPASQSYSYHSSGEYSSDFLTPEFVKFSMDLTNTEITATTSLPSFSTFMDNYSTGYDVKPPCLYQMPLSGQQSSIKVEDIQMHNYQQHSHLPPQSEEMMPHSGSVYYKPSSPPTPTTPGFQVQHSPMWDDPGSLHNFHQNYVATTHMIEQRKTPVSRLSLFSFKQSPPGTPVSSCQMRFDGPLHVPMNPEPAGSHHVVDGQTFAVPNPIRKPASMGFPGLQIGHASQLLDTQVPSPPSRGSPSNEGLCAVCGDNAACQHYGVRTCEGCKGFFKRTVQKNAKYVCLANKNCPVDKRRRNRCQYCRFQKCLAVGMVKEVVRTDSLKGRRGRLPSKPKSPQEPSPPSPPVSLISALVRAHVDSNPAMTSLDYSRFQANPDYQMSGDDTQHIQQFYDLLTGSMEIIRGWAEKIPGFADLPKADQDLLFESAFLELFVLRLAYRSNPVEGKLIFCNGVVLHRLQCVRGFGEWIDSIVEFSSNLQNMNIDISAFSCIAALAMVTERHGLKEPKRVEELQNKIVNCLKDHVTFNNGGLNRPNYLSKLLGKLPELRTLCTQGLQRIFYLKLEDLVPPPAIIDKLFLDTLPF
Method in brief: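 Endpoint: reporter mRNA increase relative to DMSO. HepG2 cells transfected with reporter units, treated 24 h; RNA processed by RT-PCR, labelling, HpaI digestion and capillary electrophoresis.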

[16] = target: Myc proto-oncogene protein (Homo sapiens) (UniProt P01106); assay: ATG_Myc_CIS: Attagene CIS-FACTORIAL HepG2 Assay for human Myelocytomatosis (Myc) Proto-Oncogene Transcription Factor (AID 2282990); details: HepG2, Attagene cis-reporter transcription factor activity; actives raise or lower the signal
Chain of Myc proto-oncogene protein (Homo sapiens) (P01106 whole entry, looked up, the tested form may be a part): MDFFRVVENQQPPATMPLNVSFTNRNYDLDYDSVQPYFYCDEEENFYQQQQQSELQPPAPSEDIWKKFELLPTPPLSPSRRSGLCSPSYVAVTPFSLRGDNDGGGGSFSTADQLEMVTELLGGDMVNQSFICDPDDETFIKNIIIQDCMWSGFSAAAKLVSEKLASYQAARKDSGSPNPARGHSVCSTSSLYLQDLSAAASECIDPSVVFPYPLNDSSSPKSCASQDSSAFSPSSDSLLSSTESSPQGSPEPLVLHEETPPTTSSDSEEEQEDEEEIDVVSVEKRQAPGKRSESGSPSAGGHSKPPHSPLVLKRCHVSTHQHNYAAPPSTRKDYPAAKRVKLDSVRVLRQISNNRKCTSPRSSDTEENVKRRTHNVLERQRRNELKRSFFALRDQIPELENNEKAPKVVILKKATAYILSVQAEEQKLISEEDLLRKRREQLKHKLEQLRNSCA
Method in brief: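 Read-out: fluorescent reporter mRNA fragments resolved by capillary electrophoresis after RT-PCR. Human HepG2 liver cells carried transfected cis-element reporter units and were dosed for 24 h. Gain or loss of signal fitted relative to DMSO baseline.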

[17] = target: Transcriptional activator Myb (Homo sapiens) (UniProt P10242); assay: ATG_Myb_CIS: Attagene CIS-FACTORIAL HepG2 Assay for human Myeloblastosis (Myb) Proto-Oncogene Transcription Factor (AID 2282986); details: HepG2 Attagene CIS-FACTORIAL Myb reporter transcription; actives raise or lower the signal
Chain of Transcriptional activator Myb (Homo sapiens) (P10242 whole entry, looked up): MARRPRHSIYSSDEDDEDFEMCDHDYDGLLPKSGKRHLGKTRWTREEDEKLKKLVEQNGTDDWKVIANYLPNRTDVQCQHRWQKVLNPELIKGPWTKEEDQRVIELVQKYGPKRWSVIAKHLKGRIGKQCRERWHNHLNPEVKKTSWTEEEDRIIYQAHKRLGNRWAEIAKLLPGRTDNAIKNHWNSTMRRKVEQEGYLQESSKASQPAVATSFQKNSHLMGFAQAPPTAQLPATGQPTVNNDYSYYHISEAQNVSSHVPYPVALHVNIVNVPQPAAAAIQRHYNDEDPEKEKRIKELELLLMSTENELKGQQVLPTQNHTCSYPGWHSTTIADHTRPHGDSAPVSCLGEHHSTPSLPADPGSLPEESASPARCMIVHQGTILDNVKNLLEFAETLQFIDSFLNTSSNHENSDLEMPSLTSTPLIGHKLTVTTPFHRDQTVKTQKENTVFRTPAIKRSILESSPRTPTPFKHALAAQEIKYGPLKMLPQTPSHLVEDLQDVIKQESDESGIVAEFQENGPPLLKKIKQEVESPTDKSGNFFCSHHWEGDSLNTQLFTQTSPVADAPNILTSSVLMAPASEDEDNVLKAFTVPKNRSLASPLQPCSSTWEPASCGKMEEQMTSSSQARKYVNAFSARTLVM
Method in brief: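 Reporter transcript levels, quantified by fluorescent RT-PCR and capillary electrophoresis, serve as the read-out. Transfected HepG2 cells carrying cis-promoter reporter units are dosed for 24 hours, and curves are fitted bidirectionally against DMSO controls.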

[18] = target: Bile acid receptor (Homo sapiens) (UniProt Q96RI1); assay: ATG_FXR_TRANS: Attagene TRANS-FACTORIAL HepG2 Assay for Farnesoid X Receptor (FXR) (AID 2282979; active = hit-call score of the fitted dose curve at least 0.9, where 1 is the maximum;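 note: hits raise reporter mRNA above DMSO so AC50 marks FXR activation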); details: HepG2 Attagene TRANS FXR-GAL4 reporter transcription
Chain of Bile acid receptor (Homo sapiens) (Q96RI1 whole entry, looked up, the tested form may be a part): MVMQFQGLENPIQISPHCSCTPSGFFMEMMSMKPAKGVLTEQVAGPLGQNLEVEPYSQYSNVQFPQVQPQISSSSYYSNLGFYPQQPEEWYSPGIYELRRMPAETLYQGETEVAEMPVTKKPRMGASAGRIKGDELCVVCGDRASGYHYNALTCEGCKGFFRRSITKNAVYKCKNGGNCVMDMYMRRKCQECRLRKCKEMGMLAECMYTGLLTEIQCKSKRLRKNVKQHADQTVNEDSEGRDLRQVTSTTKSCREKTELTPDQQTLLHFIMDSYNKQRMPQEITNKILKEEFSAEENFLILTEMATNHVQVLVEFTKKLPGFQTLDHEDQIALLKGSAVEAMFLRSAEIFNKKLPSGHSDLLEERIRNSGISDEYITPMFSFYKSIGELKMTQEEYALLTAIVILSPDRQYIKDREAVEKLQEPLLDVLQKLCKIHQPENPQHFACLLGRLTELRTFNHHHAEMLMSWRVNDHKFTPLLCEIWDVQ
Method in brief: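 Read-out: fluorescent reporter transcripts quantified by capillary electrophoresis after RT-PCR of total RNA. Source cells were HepG2 transiently carrying chimeric NR-GAL4 plus GAL4-UAS reporter units, dosed 24 h. Activity fitted upward relative to DMSO baseline.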

[19] = ATG_NF_kB_CIS: Attagene CIS-FACTORIAL HepG2 Assay for human Nuclear Factor Kappa B (NF-kB) (AID 2282991); details: HepG2 Attagene cis-factorial NF-kB reporter mRNA; actives raise or lower the signal
Method in brief: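 Transient MRTU transfection of human HepG2 liver cells → 24 h chemical exposure → total RNA, oligo(dT) RT → PCR, 6-FAM primer extension, HpaI digest 2 h 37 C → CE fragment analysis. Bidirectional fitting, DMSO negative control.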

| Compound | outcome [1] | outcome [2] | outcome [3] | outcome [4] | outcome [5] | outcome [6] | outcome [7] | outcome [8] | outcome [9] | outcome [10] | outcome [11] | outcome [12] | outcome [13] | outcome [14] | outcome [15] | outcome [16] | AC50 [6] | outcome [17] | outcome [18] | outcome [19] |
| --- | --- | --- | --- | --- | --- | --- | --- | --- | --- | --- | --- | --- | --- | --- | --- | --- | --- | --- | --- | --- |
| O=S1(=O)CCCO1 | inactive | inactive | inactive | inactive | inactive | inactive | inactive | inactive | inactive | inactive | inactive | inactive |  |  |  |  |  |  |  |  |
| OCC(CO)(CO)CO | inactive | inactive |  | inactive | inactive | inactive | inactive |  | inactive | inactive | inactive | inactive | inactive | inactive | inactive | inactive | 141 µM (active) |  |  |  |
| CCOC(N)=O |  | inactive | inactive | inactive | inactive | inactive | inactive | inactive | inactive | inactive | inactive | inactive |  |  |  |  |  |  |  |  |
| CC1(C)C(=O)N(Cl)C(=O)N1Cl | inactive |  |  | inactive | inactive | inactive | inactive | inactive | inactive | inactive | inactive | inactive |  |  |  | inactive |  | inactive |  |  |
| Nc1ccn([C@@H]2O[C@H](CO)[C@@H](O)[C@@H]2O)c(=O)n1 |  |  |  |  | inactive | inactive | inactive |  | inactive | inactive | inactive | inactive | inactive | inactive |  |  |  | inactive |  |  |
| Cn1c(=O)c2[nH]cnc2n(C)c1=O | inactive |  | inactive |  | inactive | inactive | inactive | inactive | inactive | inactive | inactive | inactive |  |  | inactive | inactive |  |  | inactive |  |
| OC[C@H]1O[C@@H]2O[C@H]3[C@H](O)[C@@H](O)[C@@H](O[C@H]4[C@H](O)[C@@H](O)[C@@H](O[C@H]5[C@H](O)[C@@H](O)[C@@H](O[C@H]6[C@H](O)[C@@H](O)[C@@H](O[C@H]7[C@H](O)[C@@H](O)[C@@H](O[C@H]1[C@H](O)[C@H]2O)O[C@@H]7CO)O[C@@H]6CO)O[C@@H]5CO)O[C@@H]4CO)O[C@@H]3CO |  | inactive |  | inactive | inactive | inactive | inactive |  | inactive | inactive | inactive | inactive |  |  | inactive | inactive |  |  |  |  |
| OC[C@H]1O[C@@](CO)(O[C@H]2O[C@H](CO)[C@@H](O)[C@H](O)[C@H]2O)[C@@H](O)[C@@H]1O |  | inactive | inactive | inactive | inactive |  | inactive |  | inactive | inactive | inactive | inactive |  |  | inactive | inactive | 58.6 µM (active) | inactive | inactive | inactive |

— PubChem BioAssay (EPA / NIEHS)
